Unmarked numbers belong to inactive results. Results filed as inconclusive are left out. Activity calls are given as the source filed them. The call rests on the fitted dose curve; in most records, active means well fitted curve in the direction sought with a large enough effect; inconclusive means small, poorly fitted or top-dose-only effect, or another doubt; inactive means no such curve, though single readings can be large; an effect the other way counts as inactive or inconclusive.
tested on: not listed separately; test: Validation qHTS assay for inhibitors of Activation Induced Cytidine Deaminase (AID): UDG Counterscreen signal (AID 1347427); details: biochemical UDG counterscreen, fluorescence signal; series mostly up to 115 µM; further: 0% is about no effect
In short: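 Counterscreen read of UDG activity (2 U/mL, 4/3x) in the FRET deamination format with AID (1 uM, 4/3x), DJC20/DJC23 substrates (250 nM, 4x), 4 h at room temperature. NaOH stop, fluorescence at 560 ex/665 em.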

SMILES | outcome
Nc1ncnc2n[nH]c(Nc3ccc(F)cc3)c12 | inactive
COc1cccc2c1[C@@H]1CN(CCCCn3c(=O)[nH]c4c(sc5ncc(-c6ccccc6)nc54)c3=O)C[C@@H]1CO2 | inactive
Cn1cnc2c(NCc3ccccc3)nc(NCCO)nc21 | inactive

target: Single-stranded DNA cytosine deaminase (Homo sapiens) (UniProt Q9GZX7); test: Validation qHTS assay for inhibitors of Activation Induced Cytidine Deaminase (AID): AID signal (AID 1347429); details: Recombinant AID, FRET ssDNA deamination with UDG, fluorescence; series mostly up to 115 µM; further: on the % scale 0 is the no-effect control and ±100 the full control effect
Sequence (Q9GZX7 whole entry, looked up): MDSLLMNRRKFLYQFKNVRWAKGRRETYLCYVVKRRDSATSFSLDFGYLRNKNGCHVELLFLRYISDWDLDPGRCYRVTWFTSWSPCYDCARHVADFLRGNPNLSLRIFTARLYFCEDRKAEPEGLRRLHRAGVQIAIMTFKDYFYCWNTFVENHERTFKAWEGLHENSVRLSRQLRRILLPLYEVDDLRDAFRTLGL
In short: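 AID and UDG were combined and compounds added at final up to 114 uM, then DJC20/DJC23 FRET substrate was added for 4 hr at room temperature. NaOH was then added for 30 min before fluorescence was read at 540/590 nm.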

SMILES | outcome
Nc1ncnc2n[nH]c(Nc3ccc(F)cc3)c12 | inactive
COc1cccc2c1[C@@H]1CN(CCCCn3c(=O)[nH]c4c(sc5ncc(-c6ccccc6)nc54)c3=O)C[C@@H]1CO2 | inactive
Cn1cnc2c(NCc3ccccc3)nc(NCCO)nc21 | inactive

tested on: not listed separately; test: Primary qHTS for inhibitors of La Crosse Virus (LACV) - induced cell death in SH-SY5Y cells (AID 1508616); details: SH-SY5Y LACV cytopathicity rescue, ATP luminescence, 6 d; series mostly up to 4.29 µM;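 further: top concentration of the series differs between compounds; 0% = infected DMSO wells and 100% = uninfected DMSO wells; higher means more rescue of cells from virus-induced death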
In short: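 Luminescent ATP readout (ATPLite 1step, 5 min room temperature) measured rescue from LACV-induced death after 6 days of infection at 0.01 MOI; normalized to infected DMSO wells and uninfected DMSO wells.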

SMILES | outcome | activity change
CCCC(=O)OCOC(=O)C1=C(C)NC(C)=C(C(=O)OC)C1c1cccc(Cl)c1Cl (stereo unspecified) | inactive | 
O=C(OCC(O)CO)c1ccccc1Nc1ccnc2c(C(F)(F)F)cccc12 (stereo unspecified) | inactive | 
O=C(CCCCCCCCC#CI)Oc1ccccc1 | inactive | 
O=C(c1cc(O)c(O)c(O)c1)c1ccc(O)c(O)c1O | inactive | 
CC1CN(c2cc3c(cc2F)c(=O)c(C(=O)O)cn3-c2ccc(F)cc2F)CCN1 (stereo unspecified) |  | -2.85% [at 0.431 µM]
O=C1NCCN1CCN1CCC(c2cn(-c3ccc(F)cc3)c3ccc(Cl)cc23)CC1 | inactive | 
COC(=O)C1=C(C)NC(C)=C(C(=O)OCCc2ccc(N3CCN(C(c4ccccc4)c4ccccc4)CC3)cc2)C1c1cccc([N+](=O)[O-])c1 (stereo unspecified) | inactive | 
CCCC(=O)O[C@]1(C(=O)COC(=O)CC)CC[C@H]2[C@@H]3CCC4=CC(=O)CC[C@]4(C)[C@H]3[C@@H](O)C[C@@]21C | inactive | 
CC(=O)[C@H]1CC[C@H]2[C@@H]3C=CC4=CC(=O)CC[C@@]4(C)[C@@H]3CC[C@]12C | inactive | 
Cc1cc2nc3ccc(=[N+](C)C)cc-3sc2cc1N | inactive | 
CCCCCCCCCCCCCC[N+](C)(C)C | inactive | 
Nc1ncnc2n[nH]c(Nc3ccc(F)cc3)c12 | inactive | 
CCCCCOc1ccc(C2SC(=O)NC2=O)cc1OCC (stereo unspecified) | inactive | 
CC(C)(c1ccc(O)cc1)c1ccc(O)cc1 | inactive | 
CCCCC(CC)COC(=O)c1ccccc1C(=O)O (stereo unspecified) | inactive | 
N#C/C(=C1/SC[C@@H](c2ccc(Cl)cc2Cl)S1)n1ccnc1 | inactive | 
CC(=O)Nc1c(I)c(NC(C)=O)c(I)c(C(=O)O)c1I | inactive | 
C[C@H]1C[C@@H]2[C@H]([C@@H](O)C[C@@]3(C)[C@H]2CC[C@]3(O)C(=O)CO)[C@@]2(C)C=CC(=O)C=C12 | inactive | 
OCc1cccnc1 | inactive | 
OCCCc1ccccc1 | inactive | 
Cn1cnc2c(NCc3ccccc3)nc(NCCO)nc21 | inactive | 
CC(C(O)c1ccccc1)N(C)CCOC(c1ccccc1)c1ccccc1 (stereo unspecified) | inactive | 
O=C(O)CCCC[P+](c1ccccc1)(c1ccccc1)c1ccccc1 | inactive | 
CC(=O)Oc1ccc(C2(c3ccc(OC(C)=O)cc3)Oc3ccccc3NC2=O)cc1 | inactive | 
Nc1ccc(O)cc1 | inactive | 

Source: PubChem BioAssay (NCATS)
